# From article PMC4336329 (PLoS ONE, 2015)
# The campaign covered roughly 310,000 compounds. About 14,000 (4.5%) showed an effect of 50% or more. The effect is printed as a negative number. The sample holds strong results, similar compounds and a random draw of the others, so the mix is not that of the screen.
# Molecular target: human ether-à-go-go-related gene (hERG) potassium channel (human, UniProt Q12809)
# Experiment: primary screen, population patch clamp on CHO cells stably expressing hERG; higher = less effect of the substance
# 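Also: peak tail current of the secondary pulse compared with the same well before compound.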
# human ether-à-go-go-related gene (hERG) potassium channel, sequence (Q12809 whole entry, looked up): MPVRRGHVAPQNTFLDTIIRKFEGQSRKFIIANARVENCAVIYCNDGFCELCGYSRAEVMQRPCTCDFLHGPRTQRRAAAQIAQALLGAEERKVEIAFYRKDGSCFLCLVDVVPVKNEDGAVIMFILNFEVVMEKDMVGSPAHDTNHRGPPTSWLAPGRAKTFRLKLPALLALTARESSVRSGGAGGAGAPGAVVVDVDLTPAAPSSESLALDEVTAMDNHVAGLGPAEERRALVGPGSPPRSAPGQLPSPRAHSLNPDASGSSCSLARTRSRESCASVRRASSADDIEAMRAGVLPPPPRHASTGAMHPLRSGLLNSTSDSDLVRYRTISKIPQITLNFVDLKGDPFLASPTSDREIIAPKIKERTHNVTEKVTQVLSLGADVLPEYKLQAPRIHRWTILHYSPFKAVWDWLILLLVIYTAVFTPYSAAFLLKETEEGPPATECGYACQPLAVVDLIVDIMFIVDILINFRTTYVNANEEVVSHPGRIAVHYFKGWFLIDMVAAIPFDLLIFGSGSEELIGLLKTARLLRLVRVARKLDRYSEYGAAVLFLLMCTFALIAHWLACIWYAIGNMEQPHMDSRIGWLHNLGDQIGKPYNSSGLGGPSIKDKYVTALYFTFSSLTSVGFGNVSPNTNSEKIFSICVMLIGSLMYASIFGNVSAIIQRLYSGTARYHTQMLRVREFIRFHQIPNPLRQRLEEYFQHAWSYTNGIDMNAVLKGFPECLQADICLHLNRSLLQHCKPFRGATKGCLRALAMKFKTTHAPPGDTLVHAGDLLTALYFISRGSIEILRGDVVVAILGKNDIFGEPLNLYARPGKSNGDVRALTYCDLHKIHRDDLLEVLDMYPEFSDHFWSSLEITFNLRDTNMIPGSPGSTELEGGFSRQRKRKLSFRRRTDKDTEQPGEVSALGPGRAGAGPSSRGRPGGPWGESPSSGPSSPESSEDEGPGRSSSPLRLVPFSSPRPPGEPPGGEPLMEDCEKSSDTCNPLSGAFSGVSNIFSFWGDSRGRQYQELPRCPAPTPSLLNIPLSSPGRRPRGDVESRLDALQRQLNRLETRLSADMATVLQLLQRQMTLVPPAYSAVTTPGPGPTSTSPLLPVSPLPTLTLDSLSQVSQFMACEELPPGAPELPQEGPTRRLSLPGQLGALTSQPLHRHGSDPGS
row,Structure (SMILES),"hERG current change (%, negative = inhibition) at 10uM [%]"
1,CN(Cc1ccccc1)C(=O)COC(=O)c1cc([N+](=O)[O-])ccc1N1CCOCC1,-56.7
2,O=C(CCc1nnc2ccc(NCc3ccccc3)nn12)NC1CCCC1,11.1
3,Cc1ccc(CN2CCC(N3CCC(C(=O)NCC4CCCO4)CC3)CC2)o1 (stereo not drawn),-4.02
4,Cc1ccccc1N1C(=O)C(Oc2ccc(Cl)cc2)C1CNC(C)(C)C (stereo not drawn),-39.5
5,CC1=C(C(=O)Nc2ccccc2)C(c2cccs2)NC(=O)N1 (stereo not drawn),15.6
6,O=C(c1ccc2c(c1)OCO2)C1CCCN(Cc2ccc3cccc(F)c3n2)C1 (stereo not drawn),-87
7,Cc1onc(C(=O)N2CCOCC2)c1[N+](=O)[O-],19.8
8,O=C(NCC1CCCO1)c1cc(-c2ccc(Cl)cc2Cl)on1 (stereo not drawn),-9.68
9,CN(C)CCCNC(=O)N1c2ccccc2Sc2ccccc21,1.39
10,CC(C)Oc1ccc(C(=O)CCN2CCCCC2)cc1,-20.9
11,O=C(c1cc(-c2ccncc2)nc2ccc(Cl)cc12)N1CCN(Cc2ccc3c(c2)OCO3)CC1,-46.7
12,COc1cc(NS(=O)(=O)c2c(C)[nH]c(C)c2C(=O)N2CCCCC2)cc(OC)c1OC,5.18
13,Cc1ccc(C(=O)COC(=O)CNC(=O)Cc2ccccc2)cc1,-2.44
14,COC(=O)C[C@H]1c2cc(C(F)(F)F)ccc2S(=O)(=O)N1c1ccc(N(C)C)cc1,-20.9
15,O=C(Nc1ccc(CN2CCCCC2)cc1)c1cc(Br)ccc1Cl,-20.3
16,COCCOC(=O)C1=C(C)OC(N)=C(C#N)C1c1ccc2c(c1)OCO2 (stereo not drawn),-0.292
17,COc1ccccc1-c1cc(C(=O)NCc2ccc(Cl)cc2)no1,3.64
18,COc1ccc2c(c1)c1c3n2CCN(C)C3=NCC1.Cl,-67.7
19,CSc1ccc(C(=O)C2CCCN(C(=O)c3ccc4c(c3)OCO4)C2)cc1 (stereo not drawn),-34
20,O=C(Cn1nc(-c2ccccc2)ccc1=O)N1CCCCC1,-61.6
21,Cc1cc(C)c(OCCN2CCOCC2)c(Cl)c1,8.09

row,Structure (SMILES),"hERG current change (%, negative = inhibition) at 10uM [%]"
1,COc1cccc(/C=C/C(=O)OCC(=O)c2c[nH]c3ccccc23)c1OC,9.29
2,O=C(/C=C/c1ccccc1)N1CCOCC1,13.9
3,COc1ccc(C(=O)N2CCN(Cc3ccccc3[N+](=O)[O-])CC2)cc1.O=C(O)C(=O)O,-58.9
4,COc1ccc(C(C)=O)cc1COC(=O)c1ccc(C)c(S(=O)(=O)N2CCOCC2)c1,-19.8
5,O=C(COc1cccc2c1CCN(Cc1ccc(Br)cc1)C2=O)NCc1ccco1,-70.6
6,COc1ccc(-c2c3c(=O)n(C)c(=O)n(C)c3cn2-c2ccccc2O)cc1,-9.54
7,O=C(/C=C/c1ccc(Cl)cc1)N1CCN(c2ccc([N+](=O)[O-])c(N3CCOCC3)c2)CC1,-72.4
8,Cc1cccn2c(=O)c(C=O)c(N3CCN(c4ccccc4)CC3)nc12,-55.4
9,CC1(C)CC2CC(C)(CN2S(=O)(=O)c2ccc(F)cc2F)C1 (stereo not drawn),-11.8
10,CC1CCCCN1C/C=C/c1ccccc1[N+](=O)[O-] (stereo not drawn),-39
11,C=CCNC(=O)/C=C/c1cccs1,16.4
12,COc1ccc(/C=C/C(=O)NC(=S)N2CCN(c3ccccn3)CC2)cc1,-6.85
13,O=Cc1cc(-c2ccccc2)[nH]c1-c1ccccc1,22.5
14,Cc1cc(C)cc(NC(=S)NC2CC3CCCC(C2)N3C2CCCC2)c1 (stereo not drawn),-77.5
15,CC(=O)Nc1ccc(CN2CCCCCCC2)cc1,-4.11
16,CC(=O)Nc1c(O)nc(SCC(=O)Nc2cccc(C)c2)[nH]c1=O,14.8
17,COc1ccccc1CN1CCC(n2nccc2NC(=O)CCCc2ccccc2)CC1,-85.2
18,CCN(CC)CCCn1c2c(c(SCC(=O)N3CCCc4ccccc43)nc1=O)CCC2,-22.9
19,CCC(=O)c1ccccc1OCCCCn1cncn1.O=C(O)C(=O)O,4.82
20,Cc1cc(=O)oc2c3c(cc(OCC(=O)NCC(=O)O)c12)OC(C)(C)CC3,19
21,CCN1CCN(C(c2cccs2)C(C)NC(=O)CC(C)C)CC1 (stereo not drawn),-6.37
